HCV inh – blocks hepatitis C virus; Huh7.5.1 HCVcc-Cre infection, luciferase reporter, 44 h; Potency, µM (top dose mostly 41.8 µM), most hits filed as inhibitors; hit rate 3.4% among 340,000; active means well fitted inhibition curve with a large enough effect; inconclusive means small, poorly fitted or top-dose-only effect, or another doubt; inactive means no such curve, though single readings can be large or run the other way
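After 44 h co-culture of compound, cells and HCVcc-Cre (~0.5 moi), substrate is added for 15 min at room temperature and luciferase measured over 15 sec. Cells were seeded at 1,000/well and pre-cultured 4 h.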
Vaccinia Venus – vaccinia inhibition (Venus reporter); Vaccinia virus Venus reporter expression, fluorescence; Potency, µM (series often up to 36.5 µM), most hits filed as inhibitors; hit rate 0.46% among 330,000; calls by dose curve; tested in A549 cells; further: nearly all actives have a fitted effect of over 30% in size
Vaccinia mCherry – inhibitors of vaccinia virus infection (mCherry reporter signal); Vaccinia virus mCherry reporter infection, fluorescence; Potency, µM (titrated, usually from 36.5 µM), hits mostly inhibitors; hit rate 0.63% among 310,000; calls by dose curve; tested in A549 cells; further: nearly all actives have a fitted effect of over 35% in size
Of the large screens only hits and unclear results are named; the others gave an inactive call. Most compounds without a hit are left out; they make up all but 3.3% or so of the library.

Cc1ccc(C(=O)N/C(=C\c2ccc(-c3ccccc3[N+](=O)[O-])o2)C(=O)NCCCN(C)C)cc1	none
COc1ccc(C(C(=O)NC2CCCCC2)N(C(=O)CCl)c2ccc(Cl)cc2)cc1 (stereo not given)	HCV inh 0.562µM
CCN(CC)C(=O)c1ccc2c(=O)n(Cc3ccc4c(c3)OCO4)c(=S)[nH]c2c1	none (no result: Vaccinia Venus, Vaccinia mCherry)
Cc1cc(C)nc(NC(N)=NCCc2ccccc2)n1	HCV inh 11µM, Vaccinia Venus inconclusive, Vaccinia mCherry inconclusive
O=C(Nc1ccccc1)Nc1ccc(Br)c(Cl)c1	HCV inh 12.6µM, Vaccinia Venus inconclusive, Vaccinia mCherry inconclusive
Cc1ccc(NC(=O)c2cccc(N3CCCS3(=O)=O)c2)cc1	none (no result: HCV inh)
C[C@@H](C(=O)OCC(=O)c1ccccc1)N1C(=O)C2CCCCC2C1=O (stereo not given in full)	none (no result: Vaccinia Venus, Vaccinia mCherry)
N#Cc1cccc(NC(=O)CN2C(=O)NC(Cc3ccccc3)C2=O)c1 (stereo not given)	none (no result: Vaccinia Venus, Vaccinia mCherry)
CN(C)c1nc2cc3c(cc2cc1CN(CC1CCCO1)C(=O)/C=C/c1cccs1)OCO3 (stereo not given)	none (no result: HCV inh)
O=C(Nc1ccc(S(=O)(=O)NC2=NCCCCC2)cc1)c1ccc2ccccc2n1	HCV inh inconclusive
CCCCNC(=O)C1CCN(c2nc3ccc(C)cc3[nH]2)CC1	none (no result: HCV inh)
Cc1cc(C)c(/C=C/c2onc(C)c2S(=O)(=O)N2CCC(C(=O)N3CCN(c4ccc(Cl)cc4)CC3)CC2)c(C)c1	none (no result: HCV inh)
c1ccc2c(c1)oc1c(NCC3CCCO3)ncnc12 (stereo not given)	none (no result: Vaccinia Venus, Vaccinia mCherry)
C[C@@H]1O[C@@H](O[C@H]2C[C@@H](O)[C@]3(CO)[C@H]4[C@H](O)C[C@]5(C)[C@@H](C6=CC(=O)OC6)CC[C@]5(O)[C@@H]4CC[C@]3(O)C2)[C@H](O)[C@H](O)[C@H]1O	HCV inh 2.2µM, Vaccinia Venus 0.63µM, Vaccinia mCherry 0.5µM
Cc1ccccc1C1(CC(=O)N2CC3(C)CC2CC(C)(C)C3)CC(=O)N(Cc2cccnc2)C1=O (stereo not given)	none (no result: HCV inh)
NC(=S)NN=C1CCC2(CCCCC2)CC1	Vaccinia Venus inconclusive, Vaccinia mCherry inconclusive
COc1ccc(C2c3c(n(C)c4ccccc34)C(=O)N2CC(=O)Nc2cccc(F)c2)cc1 (stereo not given)	none (no result: HCV inh)
O=C1CCN(CCc2ccccc2)CCN1[C@H](CO)Cc1ccccc1	HCV inh 2.24µM
CCNC(=S)N/N=C(\C)c1ccc2ccccc2c1OC(F)F	HCV inh inconclusive
CCNC(=O)/C(C#N)=C/c1c(N2CCN(C)CC2)nc2c(C)cccn2c1=O	none
CCCCOc1ccccc1NC(=O)Cn1c(-c2cncs2)nc2ccccc21	none (no result: HCV inh)
Cc1ccc2nc3sc(C(=O)Nc4ccc(N5CCOCC5)cc4)c(N)c3cc2c1	none (no result: Vaccinia Venus, Vaccinia mCherry)
Cc1ccccc1-n1c(SCc2csc(Nc3ccccc3)n2)nnc1-c1cccnc1	HCV inh inconclusive
CCCn1c(C)cc(=O)c2cc(NC(=O)c3cnccn3)ccc21	HCV inh 2.2µM
Cc1cccc(C)c1NC(=O)CN1CCN(c2ccc(C(F)(F)F)cn2)CC1	none (no result: HCV inh)
COc1ccc(OC)c(CN2CCC(Cc3ccccc3)CC2)c1	none (no result: Vaccinia Venus, Vaccinia mCherry)
CNC1C(O)C2OC3OC(C)CC(=O)[C@@]3(O)O[C@H]2[C@H](NC)C1O (stereo not given in full)	none (no result: HCV inh)
N#Cc1c(NC(=O)COC(=O)c2ccc(O)cc2O)sc2c1CCC2	HCV inh 7.1µM (no result: Vaccinia Venus, Vaccinia mCherry)
C/C(CC(=O)Nc1ccc(Cl)c(C(F)(F)F)c1)=N\NC(=O)c1cnccn1	HCV inh inconclusive, Vaccinia mCherry inconclusive
Cc1c(OCc2ccccc2)c(=O)ccn1Cc1ccc(F)cc1	HCV inh 1.8µM
Cc1ccc(CNC(=O)COC(=O)c2ccccc2OCC(=O)Nc2ccc(Br)cc2)cc1	none (no result: HCV inh)
NS(=O)(=O)c1ccc(CCNC(=O)c2cc(S(=O)(=O)N3CCCCC3)ccc2Cl)cc1	none (no result: HCV inh)
COc1ccc(C(=O)OCC(=O)NC(=O)NCc2ccccc2)cc1[N+](=O)[O-]	none
O=S(=O)(NCCSc1nnnn1-c1ccccc1)c1ccc(F)cc1	none (no result: HCV inh)
O=C(CSc1nc(=O)n(CCN2CCOCC2)c2c1CCC2)Nc1ccc(Cl)c(Cl)c1	none (no result: HCV inh)
Cc1ccccc1Cn1cc(NC(=O)c2cc3nc(-c4ccco4)cc(C(F)(F)F)n3n2)cn1	HCV inh 10µM, Vaccinia mCherry inconclusive
Cc1oc(-c2ccc(Cl)cc2)nc1CN1CCC(C(=O)NCC2CCCO2)CC1 (stereo not given)	none
COc1ccc(NC(=O)CSc2nc3ccc(Nc4nc(N5CCOCC5)nc(N5CCOCC5)n4)cc3s2)cc1	HCV inh 10µM (no result: Vaccinia Venus, Vaccinia mCherry)
CN(C)c1ccc(/C=C/c2ccnc3ccc([N+](=O)[O-])cc23)cc1	none (no result: HCV inh)
Cc1ccc(NC(=O)CSc2nc3ccc(NC(=O)c4ccco4)cc3s2)cc1	none (no result: HCV inh)
CC(=O)N1CCc2c(sc(NC(=O)C3CC3)c2-c2nc3ccccc3s2)C1	HCV inh 13µM, Vaccinia Venus inconclusive, Vaccinia mCherry inconclusive
CCOc1cccc(-c2nnc3n2N=C(c2cc(OC)ccc2OC)CS3)c1	HCV inh 11.2µM
CC(C)c1c(C(=O)N(C)Cc2cccc3ncccc23)cnn1-c1nccc(-c2ccco2)n1	Vaccinia mCherry inconclusive (no result: HCV inh)
CCOC(=O)COc1ccc2c(C#N)c3ccccn3c2c1	none (no result: Vaccinia Venus, Vaccinia mCherry)
COc1ccc(-c2nc(C#N)c(N3CCc4ccccc4C3)o2)cc1OC	HCV inh 11µM (no result: Vaccinia Venus, Vaccinia mCherry)
N#Cc1sc2nc(-c3ccccc3)cc(-c3ccco3)c2c1N	HCV inh 12.6µM
COCC(=O)Nc1cc(C(=O)N2CCN(C3CCCC3)C(=O)C2)c2c(c1)nc(-c1ccncc1)n2C	none (no result: HCV inh)
Cc1ccccc1C(=O)c1cccn1CC(=O)NCCN1CCN(c2cccc(C)c2C)CC1	HCV inh 11.2µM (no result: Vaccinia Venus, Vaccinia mCherry)
Cc1[nH]n2c(=O)cc(C(C)(C)C)nc2c1-c1ccccc1	HCV inh 10µM, Vaccinia Venus inconclusive, Vaccinia mCherry 10µM
COC(=O)CNC(=O)/C=C/c1cc(Br)ccc1OC	HCV inh inconclusive
CCC(CO)Nc1ncnc2c1cnn2-c1ccc(Cl)cc1 (stereo not given)	none
O=S(=O)(NCc1cccnc1)c1ccc(Cl)c(Cl)c1	none
CCN1CCN(c2ccc(S(=O)(=O)N3CCOCC3)cc2N)CC1	none
Cc1ccccc1S(=O)(=O)Cc1ccc(C(=O)N2CCN(c3ccccc3F)CC2)o1	HCV inh 10µM
CC(C)COc1ccc(N)cc1OCC(C)C	HCV inh 2.8µM
CN(C)CCC(c1ccc(Cl)cc1)c1ccccn1 (stereo not given)	HCV inh inconclusive
Cc1oc(-c2cccc(Cl)c2)nc1CN1CCC(C(=O)NC2CC2)CC1	none (no result: Vaccinia Venus, Vaccinia mCherry)
CC1(C(=O)O)CCCN1C(=O)c1cccc(F)c1 (stereo not given)	none (no result: HCV inh)
COc1ccc(Br)cc1C(=O)Nc1ccc(O)cc1	HCV inh 4µM
O=C(CC[C@H]1O[C@@H](n2ccc(=O)[nH]c2=O)[C@H](O)[C@@H]1O)N[C@H](Cc1ccccc1)C(=O)NCCCc1ccccc1	none (no result: HCV inh)
O=C(NCC(O)c1ccccc1)c1ccc(Cl)c(S(=O)(=O)N2CCCCC2)c1 (stereo not given)	HCV inh 10µM
Cc1nn(Cc2c(F)c(F)c(F)c(F)c2F)c(C)c1NC(=O)c1ccnn1C	Vaccinia Venus inconclusive
CC(C)CCOc1ccc(CO[C@@H]2[C@H]3OC(C)(C)O[C@H]3O[C@@H]2C(O)CO)cc1 (stereo not given in full)	none (no result: Vaccinia Venus, Vaccinia mCherry)
COc1cccc(CNC(=O)C2CCC(=O)N(CC3CCCCC3)C2)c1OC (stereo not given)	none
CCOC(=O)/C=C1\CN(Cc2cc(OC)c(OC)c(OC)c2)S(=O)(=O)c2ccc(C(F)(F)F)cc21	HCV inh inconclusive, Vaccinia Venus inconclusive
Cc1cc(-c2nc3ccccc3s2)ccc1N	none
